Data as given in PubChem BioAssay.
Active and inactive are the calls of the source.

Tests used:
[1] = system: XIP peptide (Xip251-270) binding; assay: small-molecule binders of XIP peptide, primary screen, biochemical, small-molecule microarray, fluorescence 635/667 nm, 0.1 µg/mL protein (AID 1182); settings: fluorescent protein binding, 635 nm, higher = more signal, called active from +8 up or from −8 down
[2] = system: XIP peptide (Xip251-270); assay: small-molecule binders of XIP peptide, primary screen, biochemical, small-molecule microarray, fluorescence 635/667 nm, 0.5 µg/mL protein (AID 1183); settings: small-molecule microarray binding, fluorescence 635 nm; higher = more signal
[3] = Plasmodium falciparum growth inhibition, primary screen, strain 3D7, DAPI fluorescence, 100 nL (AID 1184);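 also: parasites grown inside human red blood cells in medium with human serum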; settings: P. falciparum 3D7 growth, 3 d, higher = more signal
[4] = biological target: Homeobox protein Hox-A13 (Mus musculus) (UniProt Q62424); assay: inhibitors of HoxA13-DNA binding, primary screen, biochemical, fluorescence polarization, labeled oligonucleotide (AID 1185); settings: 15 min, higher = more signal, called active from +8 up or from −8 down
Homeobox protein Hox-A13 (Mus musculus), sequence (Q62424 whole entry, looked up): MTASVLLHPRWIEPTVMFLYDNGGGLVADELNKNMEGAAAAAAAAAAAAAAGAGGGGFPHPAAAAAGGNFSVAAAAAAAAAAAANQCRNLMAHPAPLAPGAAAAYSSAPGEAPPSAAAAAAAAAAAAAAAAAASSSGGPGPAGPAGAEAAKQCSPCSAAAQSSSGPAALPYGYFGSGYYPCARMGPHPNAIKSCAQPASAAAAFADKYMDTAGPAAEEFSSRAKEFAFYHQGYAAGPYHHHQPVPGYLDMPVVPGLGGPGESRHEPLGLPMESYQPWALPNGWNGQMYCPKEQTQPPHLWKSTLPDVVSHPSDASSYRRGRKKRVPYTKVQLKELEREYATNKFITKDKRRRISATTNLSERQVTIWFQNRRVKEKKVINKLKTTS

Row | SMILES | composite z-score [1] | composite z-score [2] | z-score [3] | z-score [4]
1 | CCc1cc2c(nc1CC)CCN(CCC(C)=NO[C@H](C)c1cn([C@@H]3COC[C@H]3O)nn1)C2 | -0.171 (inactive) | -0.0063 | 0.653 | -1.7 (inactive)
2 | CO[C@H](C1CCCCC1)[C@H](C)C=CCC(=O)OCCCc1ccccc1 | -0.74 (inactive) | 0.628 | -0.45 | 1.25 (inactive)
3 | CCOC(=O)CCN1C(=O)[C@H]2[C@H]3[C@H](O)[C@H](O)CC(=NNC(=O)OCc4ccccc4)[C@@H]3CC[C@H]2C1=O | 0.0651 (inactive) | 0.791 | -0.597 | 0.897 (inactive)
4 | CO[C@H]1COC(=O)CC=C[C@H](C)[C@@H](OC)COC(=O)[C@H](C)COC(=O)CC=C[C@@H]1C | 0.163 (inactive) | -0.337 | 0.916 | 0.296 (inactive)
5 | CCOC(=O)[C@H](Cc1ccccc1)NC(=O)CCC1CC(OC(=O)NCCc2ccc(F)cc2)CC2(CCCC(COC(=O)NCC3CCCCC3)O2)O1 (some centres not stated) | 0.233 (inactive) | 0.605 | -1.82 | -2.33 (inactive)
6 | COC(=O)NCC=Cc1nc(CCCO)co1 | -0.755 (inactive) | 0.432 | 0.316 | -2.8 (inactive)
7 | O=C1CCCC=C1C(CCc1ccccc1)OC(=O)c1ccc(Br)cc1 (configuration not stated) | 0.622 (inactive) | -0.198 | -0.108 | -1.88 (inactive)
8 | CCOC(=O)[C@H](CC(C)C)NC(=O)CCC1CC(OC(=O)NCc2ccc3c(c2)OCO3)CC2(CCCC(COC(=O)NCc3cccc(C(F)(F)F)c3)O2)O1 (some centres not stated) | 0.319 (inactive) | 0.348 | -2.06 | -1.71 (inactive)
